40 compounds from PubChem BioAssay can be followed below.

A number with no mark means an inactive call. Active and inactive are the calls of the source. Unless noted, no stated cut-off is given here; in the data, active means inhibition above about 30%; inactive means the rest.

The target of the first test is Nuclear receptor coactivator 3 (Homo sapiens) (UniProt Q9Y6Q9). Kind of test: NCOA3 GAL4-fusion reporter inhibition – cell-based, luminescence, quadruplicate, confirmation (AID 588792;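 active means mean inhibition over 43.08%, the solvent-only control mean plus 3 SD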;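 further: 0% = DMSO treated cells and 100% = gossypol at 36 µM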). As to conditions: HEK293 GAL4-SRC3 luciferase reporter, at 3.6 µM, stronger effect = higher value. Background: A reporter such as luciferase makes a cellular process visible.
Chain of Nuclear receptor coactivator 3 (Homo sapiens) (Q9Y6Q9 whole entry, looked up, the tested form may be a part): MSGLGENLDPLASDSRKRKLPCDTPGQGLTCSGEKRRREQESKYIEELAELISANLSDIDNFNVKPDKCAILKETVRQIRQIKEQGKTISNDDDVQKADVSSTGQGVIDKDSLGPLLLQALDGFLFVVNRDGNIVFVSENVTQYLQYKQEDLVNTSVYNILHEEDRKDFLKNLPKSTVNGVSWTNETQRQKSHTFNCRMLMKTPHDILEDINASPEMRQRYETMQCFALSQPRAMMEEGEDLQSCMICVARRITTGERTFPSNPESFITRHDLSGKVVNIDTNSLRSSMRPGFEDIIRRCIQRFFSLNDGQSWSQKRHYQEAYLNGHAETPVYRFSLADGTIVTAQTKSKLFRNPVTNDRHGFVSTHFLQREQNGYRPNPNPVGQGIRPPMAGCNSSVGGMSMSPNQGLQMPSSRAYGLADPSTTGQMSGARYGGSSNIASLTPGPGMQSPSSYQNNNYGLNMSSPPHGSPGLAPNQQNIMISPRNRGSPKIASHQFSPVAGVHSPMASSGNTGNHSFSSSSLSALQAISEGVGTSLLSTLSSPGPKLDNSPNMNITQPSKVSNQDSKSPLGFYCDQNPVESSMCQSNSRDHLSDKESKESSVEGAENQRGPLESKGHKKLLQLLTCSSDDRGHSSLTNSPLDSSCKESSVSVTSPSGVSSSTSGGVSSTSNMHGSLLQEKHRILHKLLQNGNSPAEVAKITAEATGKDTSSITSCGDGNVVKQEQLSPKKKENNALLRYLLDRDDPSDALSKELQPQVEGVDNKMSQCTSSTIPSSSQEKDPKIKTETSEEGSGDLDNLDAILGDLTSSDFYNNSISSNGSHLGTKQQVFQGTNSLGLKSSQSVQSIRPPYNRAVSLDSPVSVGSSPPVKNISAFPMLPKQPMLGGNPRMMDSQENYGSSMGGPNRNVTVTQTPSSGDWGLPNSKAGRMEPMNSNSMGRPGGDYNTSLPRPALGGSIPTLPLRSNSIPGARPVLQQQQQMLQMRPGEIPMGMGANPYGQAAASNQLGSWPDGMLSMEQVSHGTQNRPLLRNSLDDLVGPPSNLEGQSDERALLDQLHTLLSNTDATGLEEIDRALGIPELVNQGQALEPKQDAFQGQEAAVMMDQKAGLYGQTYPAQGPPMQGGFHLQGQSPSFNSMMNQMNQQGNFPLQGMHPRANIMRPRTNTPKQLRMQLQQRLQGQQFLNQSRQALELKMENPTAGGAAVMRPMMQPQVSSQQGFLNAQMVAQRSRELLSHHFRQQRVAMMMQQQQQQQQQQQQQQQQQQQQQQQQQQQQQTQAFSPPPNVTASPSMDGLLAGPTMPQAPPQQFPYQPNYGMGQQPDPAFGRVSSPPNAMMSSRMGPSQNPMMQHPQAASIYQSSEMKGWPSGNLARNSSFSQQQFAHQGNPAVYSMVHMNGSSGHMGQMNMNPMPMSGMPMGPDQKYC
By inhibition is commonly meant the change of the read-out against control, counted positive when it falls. Regarding `Cc1ccc(/C=C/c2ccc(N(C)C)cc2)[n+](C)c1`, the inhibition is 36.3%.
Same read-out and setting: the result for `CCCCCCCC[n+]1cccc2c3ccccc3ccc21` reads 78.5% (active); that for `N=c1c2c(-c3ccccc3)c(-c3ccccc3)n(Cc3ccccc3)c2ncn1CCO`, 26.6%; that for `COc1ccc(Nc2ncnc3ccc(Br)cc23)c(OC)c1`, 67.1% (active).
On the same count and under the same terms, the result for `O=C(N/N=C/c1sc(N2CCOCC2)nc1-c1ccccc1)c1cccc(S(=O)(=O)N2CCOCC2)c1` reads 38.1%; that for `OCC1OC(n2cnc3c(NCc4ccccc4O)ncnc32)C(O)C1O` (stereo not given), 81% (active); that for `CCOc1cc(/C=C(/C#N)c2ccc(Cl)cc2)cc(Cl)c1OCC(=O)O`, 51.4% (active).
The same measure, in the same setting: the result for `O=C(NCc1ccco1)c1ccc2c(c1)N(Cc1ccccc1)CCS2` reads 4.13%.
As for `CCn1c(C)cc(C(=O)COC(=O)c2ccccc2[N+](=O)[O-])c1C`, the inhibition is 92.9% (active).
The same measure, in the same setting: under `O=C(N/N=C/c1cc(Cl)ccc1O)C(=O)Nc1ccccc1OC(F)(F)C(F)F` stands 29.3%; under `CCC(C)(C)c1ccc(OCCCC[n+]2cccc(C)c2C)c(C(C)(C)CC)c1`, 56.1% (active); under `CC(C)(C)c1ccc(Oc2ccc(N)cc2)cc1`, 68.3% (active).
The same measure, in the same setting: the result for `COc1ccccc1C(=O)Nc1nc2ccccc2s1` reads 85.4% (active).
Same read-out and setting: under `COc1cccc(/C=N/NC(=O)c2c(C)nc3ccc(Cl)cn23)c1O` stands 79.3% (active); under `C=CCn1c(C)cc(C2=NNC(=NCC)SC2)c1C`, 87% (active).
`COc1cccc(Cn2c(NCc3cccnc3)nc3c2c(=O)n(C)c(=O)n3C)c1`: the inhibition was 50.8% (active).
The same measure, in the same setting: the result for `NC(=S)NN=Cc1nccc2c(C(F)(F)F)cccc12` reads 86.8% (active); that for `Cc1ccsc1C(=O)OCC(=O)c1cc(C)n(CC2CCCO2)c1C` (stereo not given), 73.4% (active).
In the case of `CC(C)CC(=NNC(=O)c1ccncc1)c1cc(Cl)ccc1O`, the inhibition is 80.1% (active).
The same measure, in the same setting: under `CN(C)c1ccc(/C=C/c2ccc3c4ccccc4ccc3[n+]2-c2ccccc2)cc1` stands 70.9% (active).
Same read-out and setting: the result for `Cc1ccc(C)c(S(=O)(=O)N2CCN(c3ncnc4sccc34)CC2)c1` reads 63.1% (active); that for `CC(C)c1ccc(/C=N/Nc2ccc(C(=O)O)cc2)cc1`, -6.28%.
For `Cc1oc2c(F)c(F)c(F)c(F)c2c1S(=O)(=O)Nc1cccc(C(F)(F)F)c1`, the inhibition is -6.6%.
Still for that read-out and setting: the result for `Cc1cccn2c(=O)c3cc(C(=O)NCCN4CCOCC4)c(=N)n(Cc4ccc(F)cc4)c3nc12` reads 36.9%; that for `COc1ccc(-c2cn[nH]c2-c2ccc(OCc3ccc([N+](=O)[O-])cc3)cc2O)cc1`, 33.1%; that for `O=C(Nc1ccon1)c1nc[nH]c1C(=O)NCc1ccccc1`, 35.1%.
Still for that read-out and setting: under `CC(=NNC(=S)Nc1cccc(C)c1)c1ccccn1` stands 65.8% (active); under `Cc1[nH]c(=O)c(C(=O)/C=C/c2ccccc2)c2c1CCCC2`, 66.8% (active); under `COC(=O)C12OCC34C(CC5C(C)=C(O)C(=O)CC5(C)C3C(O)C1O)OC(=O)C(OC(=O)C=C(C)C)C24` (stereo not given), 97.3% (active).
Consider `CCCCCCn1c2c(c(=N)c3c1CCC3)CCC2`, for which the inhibition was 61.3% (active).
On the same count and under the same terms, the result for `COc1ccc(CCNc2ncnc3c2oc2ccccc23)cc1OC` reads 15.8%.
On the same count and under the same terms, under `CN(C)c1ccc(CNC(=O)CCNS(=O)(=O)c2cc(Br)cnc2N)cc1` stands 31.5%; under `O=C(c1ccccc1)c1c2c(cc3sc4ccccc4[n+]13)-c1cccc3cccc-2c13`, 49% (active); under `CC(=O)N1CCCc2cc(S(=O)(=O)N3CCCC(C(=O)N4CCN(c5cccc(Cl)c5)CC4)C3)ccc21` (stereo not given), 26.4%.
As to `OCCCNc1nccc(-c2cc(Nc3cccc(Cl)c3)ncn2)n1`, the inhibition is 95% (active).
Still for that read-out and setting: the result for `O=c1c2ccccc2sc2ccc(C#CC3(O)CCCCC3)cc12` reads 87.4% (active).
`COc1ccc(-c2oc3ccc(N4CCOCC4)cc3c2C#CCO)cc1`: the inhibition was 10.8%.
Still for that read-out and setting: the result for `O=C(Nc1ccc2c(c1)OCCO2)C1CCCC1` reads 15.8%; that for `CC[C@H]1CN2CCc3cc(OC)c(OC)cc3[C@@H]2C[C@@H]1C[C@H]1NCCc2cc(OC)c(OC)cc21`, 98.3% (active); that for `CC(=O)NC(c1ccc(Cl)cc1)c1ccc2cccnc2c1O` (stereo not given), 83% (active).

The test system of a further test is transactivating tegument protein VP16 (Human herpesvirus 1), Gal4-VP16 luciferase reporter. The test can be described thus: repression of VP16-driven luciferase reporter – cell-based, luminescence, high throughput, counter-screen for SRC3 inhibitor project (AID 588794). The settings on record: mammalian cells, at 3.6 µM, stronger effect = higher value.
Turning to `Cc1ccc(/C=C/c2ccc(N(C)C)cc2)[n+](C)c1`, the inhibition is 56% (active).
As for `CCCCCCCC[n+]1cccc2c3ccccc3ccc21`, the inhibition was 81.6% (active).
`N=c1c2c(-c3ccccc3)c(-c3ccccc3)n(Cc3ccccc3)c2ncn1CCO`: the inhibition was 61% (active).
Same read-out and setting: the result for `COc1ccc(Nc2ncnc3ccc(Br)cc23)c(OC)c1` reads 9.75%; that for `O=C(N/N=C/c1sc(N2CCOCC2)nc1-c1ccccc1)c1cccc(S(=O)(=O)N2CCOCC2)c1`, 46.1% (active).
Same read-out and setting: the result for `OCC1OC(n2cnc3c(NCc4ccccc4O)ncnc32)C(O)C1O` (stereo not given) reads 82.1% (active).
On to `CCOc1cc(/C=C(/C#N)c2ccc(Cl)cc2)cc(Cl)c1OCC(=O)O`, for which the inhibition is 45.5% (active).
On the same count and under the same terms, the result for `O=C(NCc1ccco1)c1ccc2c(c1)N(Cc1ccccc1)CCS2` reads 6.64%; that for `CCn1c(C)cc(C(=O)COC(=O)c2ccccc2[N+](=O)[O-])c1C`, 90.4% (active).
With `O=C(N/N=C/c1cc(Cl)ccc1O)C(=O)Nc1ccccc1OC(F)(F)C(F)F`, the inhibition was 38.3% (active).
Turning to `CCC(C)(C)c1ccc(OCCCC[n+]2cccc(C)c2C)c(C(C)(C)CC)c1`, the inhibition is 72.2% (active).
On the same count and under the same terms, under `CC(C)(C)c1ccc(Oc2ccc(N)cc2)cc1` stands 61.4% (active); under `COc1ccccc1C(=O)Nc1nc2ccccc2s1`, 79.6% (active); under `COc1cccc(/C=N/NC(=O)c2c(C)nc3ccc(Cl)cn23)c1O`, 78.5% (active).
Same read-out and setting: the result for `C=CCn1c(C)cc(C2=NNC(=NCC)SC2)c1C` reads 85.3% (active).
The same measure, in the same setting: under `COc1cccc(Cn2c(NCc3cccnc3)nc3c2c(=O)n(C)c(=O)n3C)c1` stands 41.3% (active); under `NC(=S)NN=Cc1nccc2c(C(F)(F)F)cccc12`, 69.7% (active); under `Cc1ccsc1C(=O)OCC(=O)c1cc(C)n(CC2CCCO2)c1C` (stereo not given), 65.6% (active).
As to `CC(C)CC(=NNC(=O)c1ccncc1)c1cc(Cl)ccc1O`, the inhibition is 72.5% (active).
With `CN(C)c1ccc(/C=C/c2ccc3c4ccccc4ccc3[n+]2-c2ccccc2)cc1`, the inhibition was 82.3% (active).
Still for that read-out and setting: the result for `Cc1ccc(C)c(S(=O)(=O)N2CCN(c3ncnc4sccc34)CC2)c1` reads 59.6% (active); that for `CC(C)c1ccc(/C=N/Nc2ccc(C(=O)O)cc2)cc1`, -26.7%; that for `Cc1oc2c(F)c(F)c(F)c(F)c2c1S(=O)(=O)Nc1cccc(C(F)(F)F)c1`, 11.6%.
`Cc1cccn2c(=O)c3cc(C(=O)NCCN4CCOCC4)c(=N)n(Cc4ccc(F)cc4)c3nc12`: the inhibition was 41.6% (active).
Still for that read-out and setting: under `COc1ccc(-c2cn[nH]c2-c2ccc(OCc3ccc([N+](=O)[O-])cc3)cc2O)cc1` stands 34% (active).
The same measure, in the same setting: under `O=C(Nc1ccon1)c1nc[nH]c1C(=O)NCc1ccccc1` stands 52.7% (active); under `CC(=NNC(=S)Nc1cccc(C)c1)c1ccccn1`, 67.1% (active).
On the same count and under the same terms, the result for `Cc1[nH]c(=O)c(C(=O)/C=C/c2ccccc2)c2c1CCCC2` reads 56.1% (active); that for `COC(=O)C12OCC34C(CC5C(C)=C(O)C(=O)CC5(C)C3C(O)C1O)OC(=O)C(OC(=O)C=C(C)C)C24` (stereo not given), 96.7% (active).
On to `CCCCCCn1c2c(c(=N)c3c1CCC3)CCC2`, for which the inhibition is 76.9% (active).
Same read-out and setting: under `COc1ccc(CCNc2ncnc3c2oc2ccccc23)cc1OC` stands 34.9% (active); under `CN(C)c1ccc(CNC(=O)CCNS(=O)(=O)c2cc(Br)cnc2N)cc1`, 19.3%.
Same read-out and setting: the result for `O=C(c1ccccc1)c1c2c(cc3sc4ccccc4[n+]13)-c1cccc3cccc-2c13` reads 61.2% (active); that for `CC(=O)N1CCCc2cc(S(=O)(=O)N3CCCC(C(=O)N4CCN(c5cccc(Cl)c5)CC4)C3)ccc21` (stereo not given), 31.5% (active); that for `OCCCNc1nccc(-c2cc(Nc3cccc(Cl)c3)ncn2)n1`, 95.2% (active).
Consider `O=c1c2ccccc2sc2ccc(C#CC3(O)CCCCC3)cc12`, for which the inhibition was 84.4% (active).
The same measure, in the same setting: the result for `COc1ccc(-c2oc3ccc(N4CCOCC4)cc3c2C#CCO)cc1` reads 21.3%; that for `O=C(Nc1ccc2c(c1)OCCO2)C1CCCC1`, -21.9%.
The same measure, in the same setting: under `CC[C@H]1CN2CCc3cc(OC)c(OC)cc3[C@@H]2C[C@@H]1C[C@H]1NCCc2cc(OC)c(OC)cc21` stands 97.2% (active).
For the compound `CC(=O)NC(c1ccc(Cl)cc1)c1ccc2cccnc2c1O` (stereo not given), the inhibition was 79.9% (active).
